The campaign covered roughly 1,500 compounds. About 460 (31%) were called active. Roughly 1% stayed inconclusive and do not appear here.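 Rule for the calls: active = curve reaches 40% activation over neutral controls at an AC40 no higher than the top valid tested concentration; inconclusive = no clear call, values can overlap the other calls; inactive = signal moving opposite to the expected increase, and the rest.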 A selection follows. Measured potencies and affinities stand elsewhere.
test: activators of glucose-dependent insulin secretion, dose response, cell-based, INS-1E, Gaussia luciferase, luminescence, cherry-pick, set 2 (AID 977607); conditions: INS-1E GLuc insulin secretion reporter, 2-3 h, stronger effect = higher value; at 35 µM, 100% = signal doubled over neutral wells unless noted;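 note: 0% = median of the plate neutral control wells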

Max activation, inactive:
COc1ccc(CC(=O)c2ccc(OC)c(OC)c2)cc1 18.3% [at 0.0016 µM, 100% = signal doubled over neutral wells]
COc1cc2ccc(C(C)=O)cc2cc1OC 29.7% [at 0.0016 µM, 100% = signal doubled over neutral wells]
COc1ccc(C(C)=O)cc1CSCc1cc(C(C)=O)ccc1OC 10.8%
CC(C)c1ccc2oc(=O)cc(CN3CCCCC3)c2c1 -12.8%
Cc1cc2oc(=O)cc(CN3CCOCC3)c2c(C)c1Cl -12.4% [at 0.0016 µM, 100% = signal doubled over neutral wells]
Cc1ccccc1Cc1c(C)nc2c(C(=O)NCc3ccco3)cnn2c1C -44.9%
COc1ccc(-c2cc(C(F)(F)F)n3nc(C(=O)O)cc3n2)cc1OC 13.4%
C[C@H]1[C@@H](c2ccccc2)Oc2c(Cl)cccc2S(=O)(=O)N1C -29.7% [at 11 µM, 100% = signal doubled over neutral wells]
CCN1CCN(c2nnc(-c3ccccc3)c3ccccc23)CC1 13.4% [at 0.135 µM, 100% = signal doubled over neutral wells]
COC(=O)Cn1cc(C#N)c2ccccc21 43% [at 0.42 µM, 100% = signal doubled over neutral wells]
CN(C)C(=O)c1ccc(-c2ccc([C@@H]3[C@@H](CO)N4C(=O)CN(C(=O)C5CC5)C[C@@H]34)cc2)cc1 31.8% [at 0.046 µM, 100% = signal doubled over neutral wells]
C/C=C1\COC(C(=O)NCc2ccccc2)(C(F)(F)F)C=C1C=C(C)C (configuration not stated) -29.1%
CN(c1ccc(F)cc1)S(=O)(=O)c1ccc(Cl)c(C(=O)NCC2CCCO2)c1 (configuration not stated) -19.1%
CN(C(=O)[C@H]1O[C@@H](n2cnc(C(N)=O)n2)[C@H](O)[C@@H]1O)c1ccccc1 -24.3% [at 1.2 µM, 100% = signal doubled over neutral wells]
CN1CCSc2ccc(C(=O)Nc3cccc(F)c3)cc21 -34.2%
Cc1nc2c(c(N3CCOCC3)n1)OCC(=O)N2 52.8%
COc1cc(C2N(C)CCC3(OCCO3)C2(C)C)cc(OC)c1OC (configuration not stated) -12.6% [at 0.0016 µM, 100% = signal doubled over neutral wells]
CCSc1nnc2ccc(-c3cccs3)nn12 23.8%
COc1ccc(-c2nnc3sc(-c4ccco4)nn23)cc1OC -14.1% [at 0.046 µM, 100% = signal doubled over neutral wells]
CC/C(O)=C1\C(=O)CC(c2ccccc2)CC1=NC(C)C (configuration not stated) -12.6% [at 1.2 µM, 100% = signal doubled over neutral wells]
CCN(CC)CCn1c(=N)n(CC(O)COc2ccccc2)c2ccccc21 (configuration not stated) -13.8% [at 3.8 µM, 100% = signal doubled over neutral wells]
Cc1ccc(C(CC(=O)O)NC(=O)c2ccc(S(=O)(=O)N3CC(C)OC(C)C3)cc2)cc1 (configuration not stated) -15.8% [at 0.42 µM, 100% = signal doubled over neutral wells]
CCOC1=C2[C@H](c3ccc(C)cc3)N(S(=O)(=O)c3ccc(C)cc3)C[C@H]2n2c(=O)n(-c3ccccc3)c(=O)n2C1 -23.2% [at 0.005 µM, 100% = signal doubled over neutral wells]
CNc1nc(N)c(C(=O)C(C)(C)C)s1 27.9% [at 11 µM, 100% = signal doubled over neutral wells]
CC1(C)Cc2c(c(-c3ccco3)nc3n[nH]c(N)c23)CO1 25% [at 0.135 µM, 100% = signal doubled over neutral wells]
CN=C1c2ccccc2CN1c1cccc(C(=O)OC)c1 14.7%
O=S(=O)(c1ccc(NCCCO)nc1)N1CCOCC1 -14.1% [at 0.015 µM, 100% = signal doubled over neutral wells]
COC(=O)c1c(C)oc(C)c1S(=O)(=O)Nc1ccc(C(C)C)cc1 -24.4%
Cc1ccc(-c2cnc3cccnn23)cc1F 39% [at 0.015 µM, 100% = signal doubled over neutral wells]
COC(=O)c1ccc(Oc2ccc(C(F)(F)F)cn2)cc1 -19.1% [at 0.135 µM, 100% = signal doubled over neutral wells]
Cc1nc2c(-c3ccc(F)cc3)cnn2c2c1CCC2 -15.5% [at 0.0016 µM, 100% = signal doubled over neutral wells]
COC(=O)C[C@@H]1C=C[C@H](NC(=O)Cc2ccccn2)[C@@H](CO)O1 -17.5% [at 0.015 µM, 100% = signal doubled over neutral wells]
COCCNC(=O)CCCn1c(=O)c2ccccc2n(Cc2ccccc2C#N)c1=O -20.3% [at 0.015 µM, 100% = signal doubled over neutral wells]
CCc1c(C(=O)Nc2ccc(C)c(C)c2)[nH]c(C)c1C(C)=O -21.4% [at 11 µM, 100% = signal doubled over neutral wells]
CCN(c1ccccc1)S(=O)(=O)c1ccc(OC)c(OC)c1 12.1%
COc1ccc(S(=O)(=O)N2CCC(C(=O)NCc3ccccn3)CC2)cc1OC 32.9% [at 3.8 µM, 100% = signal doubled over neutral wells]
COc1ccc(N2CCN(S(=O)(=O)c3ccc(-c4cc(C)no4)s3)CC2)cc1 -17.8% [at 0.135 µM, 100% = signal doubled over neutral wells]

Source: PubChem BioAssay AID977607 (Broad Institute, 2014)
